# According to PubChem BioAssay:
# Active and inactive are the calls of the source.
# Biological target: NADPH oxidase 4 (Homo sapiens) (UniProt Q9NPH5)
# Test: compounds shifting NOX4 Amplex Red fluorescence – cell-based, HEK293-NOX4, tetracycline-induced, NOX inhibitor project, primary screen (AID 1160)
# Settings: HEK293-NOX4, Amplex Red H2O2 fluorescence, 45 min; higher = more signal, called active from +8 up or from −8 down
# NADPH oxidase 4 (Homo sapiens), sequence (Q9NPH5 whole entry, looked up): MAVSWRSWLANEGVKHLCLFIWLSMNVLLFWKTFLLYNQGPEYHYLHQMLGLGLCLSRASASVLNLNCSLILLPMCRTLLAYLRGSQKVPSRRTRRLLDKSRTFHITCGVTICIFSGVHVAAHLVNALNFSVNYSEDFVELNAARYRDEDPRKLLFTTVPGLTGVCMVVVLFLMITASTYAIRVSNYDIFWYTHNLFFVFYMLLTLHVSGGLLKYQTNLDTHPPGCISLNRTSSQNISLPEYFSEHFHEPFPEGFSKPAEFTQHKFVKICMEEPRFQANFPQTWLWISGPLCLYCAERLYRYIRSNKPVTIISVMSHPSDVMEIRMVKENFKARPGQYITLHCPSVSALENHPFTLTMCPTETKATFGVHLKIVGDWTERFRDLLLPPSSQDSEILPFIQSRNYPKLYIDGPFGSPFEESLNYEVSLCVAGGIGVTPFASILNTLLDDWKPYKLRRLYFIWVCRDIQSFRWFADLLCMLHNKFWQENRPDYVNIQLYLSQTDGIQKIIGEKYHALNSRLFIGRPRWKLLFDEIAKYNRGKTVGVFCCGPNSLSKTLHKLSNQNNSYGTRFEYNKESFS
row,Structure (SMILES),z-score
1,COCCNC(=O)OCC1CCCC2(CC(OC(=O)NCCc3ccc(F)cc3)CC(CCC(=O)N[C@@H](C)C(=O)OC)O2)O1 (stereo partly drawn),0.948 (inactive)
2,CCOC(=O)CCN1C(=O)[C@H]2[C@H]3[C@H](O)[C@H](O)CC(=NOCc4ccccc4)[C@@H]3CC[C@H]2C1=O,0.593 (inactive)
3,CCCNC(=O)OC[C@H]1O[C@H](CCON=CC[C@@H]2C=C[C@H](OC(C)=O)[C@@H](COC(C)=O)O2)C=C[C@@H]1Oc1ccc(OC)cc1,0.143 (inactive)
4,O=C1[C@H]2[C@H]3[C@H](O)[C@H](O)CC(=NOC[C@@H](O)COCc4ccco4)[C@H]3CC[C@H]2C(=O)N1Cc1ccc2c(c1)OCO2,0.718 (inactive)
5,COC(=O)CC=C[C@@H](C)[C@@H](C=NO[C@@H](C)c1cc(-c2c(C)cc(C)cc2C)no1)OC,-0.771 (inactive)
6,C=C(/C(=C/C[C@@H](OC(=O)c1ccncc1)c1ccc(OCCO)cc1)c1cnc2ccccc2c1)C(C)C,-0.648 (inactive)
7,CC(=O)OC[C@H]1O[C@H](CC=NOC[C@@H](C)[C@H](OCc2ccccc2)C(C)C)C=C[C@@H]1OC(C)=O,-0.344 (inactive)

# Biological target: NADPH oxidase 5 (Homo sapiens) (UniProt Q96PH1)
# Test: compounds shifting NOX5 Amplex Red fluorescence – cell-based, HEK293-NOX5, NOX inhibitor project, primary screen (AID 1161)
# Settings: HEK293-NOX5, ionomycin, 45 min, higher = more signal
# NADPH oxidase 5 (Homo sapiens), sequence (Q96PH1 whole entry, looked up): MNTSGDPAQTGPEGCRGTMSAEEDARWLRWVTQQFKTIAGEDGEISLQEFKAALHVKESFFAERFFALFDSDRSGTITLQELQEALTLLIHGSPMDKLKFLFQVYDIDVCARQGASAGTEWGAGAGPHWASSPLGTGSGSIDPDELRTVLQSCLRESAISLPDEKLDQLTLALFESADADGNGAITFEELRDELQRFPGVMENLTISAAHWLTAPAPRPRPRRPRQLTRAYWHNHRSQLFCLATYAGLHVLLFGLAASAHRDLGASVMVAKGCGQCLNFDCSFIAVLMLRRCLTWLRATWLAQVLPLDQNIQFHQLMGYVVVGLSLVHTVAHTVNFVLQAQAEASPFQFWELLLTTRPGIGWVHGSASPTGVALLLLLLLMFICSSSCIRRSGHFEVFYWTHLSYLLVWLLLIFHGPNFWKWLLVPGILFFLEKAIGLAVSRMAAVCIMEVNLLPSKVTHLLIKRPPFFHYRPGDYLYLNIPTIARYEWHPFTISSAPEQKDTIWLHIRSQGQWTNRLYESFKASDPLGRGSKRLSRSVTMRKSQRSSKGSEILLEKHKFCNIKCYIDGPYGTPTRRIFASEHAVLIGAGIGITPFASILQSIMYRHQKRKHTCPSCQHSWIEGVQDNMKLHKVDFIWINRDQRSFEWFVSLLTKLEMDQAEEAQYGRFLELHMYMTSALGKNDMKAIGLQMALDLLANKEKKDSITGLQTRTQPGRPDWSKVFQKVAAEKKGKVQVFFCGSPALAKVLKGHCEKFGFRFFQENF
row,Structure (SMILES),z-score
1,CC(C)c1ccc(NN2C(C(O)c3ccc4c(c3)OCO4)C=CC3C(=O)N(c4ccccc4)C(=O)C32)cc1 (stereo not drawn),-0.752
2,C[C@@H]1CCC2C(=O)N(Cc3ccccc3)C[C@@H](O)CN2[C@H]1c1ccc(Br)cc1 (stereo partly drawn),-0.836
3,O=C1[C@H]2[C@H]3[C@H](O)[C@H](O)CC(=NO[C@@H]4O[C@H](CO)[C@@H](O)[C@H](O)[C@H]4O)[C@H]3CC[C@H]2C(=O)N1Cc1ccc2c(c1)OCO2,1.55
4,CC[C@@H](c1ccccc1)n1c(=O)n2n(c1=O)[C@H]1[C@H](O)[C@@H]3O[C@@H]3C(=NOCC=C(C)CCC=C(C)C)[C@H]1CC2,-1.35
5,CC(C)(C)N1C(=O)[C@H]2[C@H]3[C@H](O)[C@H](O)CC(=NO[C@@H]4O[C@H](CO)[C@@H](O)[C@H](O)[C@H]4O)[C@@H]3CC[C@H]2C1=O,-2.07
6,CC(C)(C)N1C(=O)[C@H]2[C@H]3[C@H](O)[C@H](O)CC(=NOCc4ccccc4)[C@@H]3CC[C@H]2C1=O,0.791
7,COCCOC(=O)N1C(=O)[C@@]2(c3cc(C#CCNC(N)=O)ccc31)[C@H](c1ccccc1OCCO)N1[C@H](c3ccccc3)[C@H](c3ccccc3)OC(=O)[C@H]1[C@@H]2C(=O)N1CCN(c2ncccn2)CC1,-0.814
8,COc1ccc(O[C@H]2C=C[C@@H](c3ccccc3)O[C@@H]2COC(=O)N2CCCCC2)cc1,-1.71
9,CCc1cccc(NC(=O)O[C@H]2[C@H](OC(=O)Nc3ccc4c(c3)OCO4)[C@@H](OC(=O)Nc3ccc4c(c3)OCO4)[C@@H](OC)O[C@@H]2CO)c1,-1.87
10,CCN1C(=O)[C@H]2[C@H]3[C@H](O)[C@H](O)CC(=NOCC=C(C)CCC=C(C)C)[C@H]3CC[C@H]2C1=O,-1.52
11,CC(C)C[C@@H]1NC(=O)[C@H]2C[C@@H](C(=O)O)[C@@H](c3ccc(O)cc3)N2C1=O,-0.356
12,CN(C)C(=O)[C@@]1(Cc2ccccc2)N=C(c2ccc(OCCCO)cc2)O[C@H]1c1ccccc1CN=[N+]=[N-],0.163
13,CO[C@@H]1COC(=O)CC=C[C@@H](C)[C@@H]2C=C[C@H](O)[C@@H](COC(=O)CCC[C@H]1C)O2,0.312
14,CC(C)CON=C1C[C@@H](O)[C@@H](O)[C@@H]2[C@@H]3C(=O)N(Cc4ccccc4)C(=O)[C@@H]3CC[C@@H]12,-0.0393
15,COC(=O)c1c(CC[C@@H](CO)NC(=O)N[C@H](Cc2ccccc2)Cn2cc(-c3ccccc3N)nn2)oc(C(C)=O)c1C(=O)OC,1.74
16,CO[C@@H]1COC(=O)CCC[C@@H](C)[C@H](OC)COC(=O)CCC[C@H]1C,0.031
17,CCOC(=O)CCN1C(=O)[C@H]2[C@H]3[C@H](O)[C@H](O)CC(=NOC[C@@H](O)COCc4ccco4)[C@@H]3CC[C@H]2C1=O,0.6
18,C=COC[C@H]1CN2[C@@H](CC[C@@H](C)[C@@H]2c2ccc(Br)cc2)C(=O)O1,0.574

row,Structure (SMILES),z-score
1,O=C1C[C@@H](O)[C@@H](O)[C@@H]2[C@@H]3C(=O)N(c4cccc(Oc5ccccc5)c4)C(=O)[C@@H]3CC[C@@H]12,0.558
2,COc1ccc([Si](C)(C)[C@@H]2[C@@H](CCO)O[C@]3(C(=O)N(Cc4ccc(NC(C)=O)cc4)c4ccccc43)[C@H]2C)cc1,0.207
3,O=C1[C@H]2[C@H]3[C@H](O)[C@H](O)CC(=NO[C@@H]4O[C@H](CO)[C@@H](O)[C@H](O)[C@H]4O)[C@H]3CC[C@H]2C(=O)N1C1CCCCC1,0.329
4,COc1ccc(-c2ccc3c(n2)CCCN3CC(O)CN2CCCc3nc(C)c(C)cc32)cc1 (stereo not drawn),-1.35
5,O=C1CCCC2OC12C(O)CCc1ccccc1 (stereo not drawn),0.0429
6,C[C@@H](c1ccccc1)N1C(=O)[C@H]2[C@H]3[C@H](O)[C@H](O)CC(=NNC(=O)OCc4ccccc4)[C@H]3CC[C@H]2C1=O,0.412
7,COc1ccc(O[C@H]2C=C[C@@H](c3ccccc3)O[C@@H]2COC(=O)CCC(C)=NOCC[C@@H]2C=C[C@H](OC(C)=O)[C@@H](COC(C)=O)O2)cc1,-2.19
8,COC(=O)C1=C(C)N(Cc2ccccc2)[C@]23O[C@](C(=O)OC)(C(=O)N2[C@@H]1c1ccccc1)[C@H]1CCOC(=O)[C@H]13,1.06
9,Cn1c(=O)n2n(c1=O)[C@H]1[C@H](O)[C@@H]3O[C@@H]3C(=NOC[C@@H](O)COCc3ccco3)[C@H]1CC2,0.59
10,C[C@@H]1CC[C@H]2C(=O)O[C@H](COc3ccc(C(C)(C)C)cc3)CN2[C@H]1c1ccc(Br)cc1,0.568
11,C=CC[C@]1(C(=O)NCc2ccccc2)N=C(c2ccc(OCCCO)cc2)O[C@H]1c1ccccc1,-1.96
12,COCCNC(=O)OCC1CCCC2(CC(OC(=O)NCCc3ccc(F)cc3)CC(CCC(=O)N[C@@H](C)C(=O)OC)O2)O1 (stereo partly drawn),0.232
13,CCOC(=O)CCN1C(=O)[C@H]2[C@H]3[C@H](O)[C@H](O)CC(=NOCc4ccccc4)[C@@H]3CC[C@H]2C1=O,1.14
14,CCCNC(=O)OC[C@H]1O[C@H](CCON=CC[C@@H]2C=C[C@H](OC(C)=O)[C@@H](COC(C)=O)O2)C=C[C@@H]1Oc1ccc(OC)cc1,-1.07
15,O=C1[C@H]2[C@H]3[C@H](O)[C@H](O)CC(=NOC[C@@H](O)COCc4ccco4)[C@H]3CC[C@H]2C(=O)N1Cc1ccc2c(c1)OCO2,0.00627
16,COC(=O)CC=C[C@@H](C)[C@@H](C=NO[C@@H](C)c1cc(-c2c(C)cc(C)cc2C)no1)OC,-3.87
17,C=C(/C(=C/C[C@@H](OC(=O)c1ccncc1)c1ccc(OCCO)cc1)c1cnc2ccccc2c1)C(C)C,-3.24
18,CC(=O)OC[C@H]1O[C@H](CC=NOC[C@@H](C)[C@H](OCc2ccccc2)C(C)C)C=C[C@@H]1OC(C)=O,-2.35
